The target of assay [1] is Sphingosine kinase 1 (Homo sapiens) (UniProt Q9NYA1). Conditions: at 1 µM.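 Further: mean SPHK1 inhibition value reported from the GSK PKIS kinase panel screen.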
The target of assay [2] is T1, Sphingosine kinase 2 (Homo sapiens) (UniProt Q9NRA0).
T1 sequence (whole entry): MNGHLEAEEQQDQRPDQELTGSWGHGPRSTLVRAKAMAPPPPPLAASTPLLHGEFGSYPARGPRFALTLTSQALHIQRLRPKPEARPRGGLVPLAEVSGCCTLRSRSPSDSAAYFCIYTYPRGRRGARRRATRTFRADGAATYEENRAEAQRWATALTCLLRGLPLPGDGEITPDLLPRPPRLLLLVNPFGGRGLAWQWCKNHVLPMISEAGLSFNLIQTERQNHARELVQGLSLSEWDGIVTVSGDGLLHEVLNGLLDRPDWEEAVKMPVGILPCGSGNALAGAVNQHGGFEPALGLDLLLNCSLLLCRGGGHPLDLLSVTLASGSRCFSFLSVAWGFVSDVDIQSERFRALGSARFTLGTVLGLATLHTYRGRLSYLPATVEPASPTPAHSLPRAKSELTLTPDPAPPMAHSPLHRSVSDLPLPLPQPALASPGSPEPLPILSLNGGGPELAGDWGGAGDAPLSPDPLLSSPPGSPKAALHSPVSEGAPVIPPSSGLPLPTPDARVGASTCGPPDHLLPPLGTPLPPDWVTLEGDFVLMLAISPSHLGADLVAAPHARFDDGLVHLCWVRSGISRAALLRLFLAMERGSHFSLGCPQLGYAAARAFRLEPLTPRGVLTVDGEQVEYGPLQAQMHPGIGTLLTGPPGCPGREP
Conditions: at 0.1 µM.

Assay [3] deals with T1, Sphingosine kinase 2 (Homo sapiens). Conditions: at 1 µM.
Assay [4] concerns the target Casein kinase II subunit alpha (Homo sapiens) (UniProt P68400). Conditions: at 0.1 µM.
Assay [5] shares this target. Conditions: at 1 µM.
Assay [6] has as its target T2, Inhibitor of nuclear factor kappa-B kinase subunit alpha (Homo sapiens) (UniProt O15111).
T2 sequence (whole entry): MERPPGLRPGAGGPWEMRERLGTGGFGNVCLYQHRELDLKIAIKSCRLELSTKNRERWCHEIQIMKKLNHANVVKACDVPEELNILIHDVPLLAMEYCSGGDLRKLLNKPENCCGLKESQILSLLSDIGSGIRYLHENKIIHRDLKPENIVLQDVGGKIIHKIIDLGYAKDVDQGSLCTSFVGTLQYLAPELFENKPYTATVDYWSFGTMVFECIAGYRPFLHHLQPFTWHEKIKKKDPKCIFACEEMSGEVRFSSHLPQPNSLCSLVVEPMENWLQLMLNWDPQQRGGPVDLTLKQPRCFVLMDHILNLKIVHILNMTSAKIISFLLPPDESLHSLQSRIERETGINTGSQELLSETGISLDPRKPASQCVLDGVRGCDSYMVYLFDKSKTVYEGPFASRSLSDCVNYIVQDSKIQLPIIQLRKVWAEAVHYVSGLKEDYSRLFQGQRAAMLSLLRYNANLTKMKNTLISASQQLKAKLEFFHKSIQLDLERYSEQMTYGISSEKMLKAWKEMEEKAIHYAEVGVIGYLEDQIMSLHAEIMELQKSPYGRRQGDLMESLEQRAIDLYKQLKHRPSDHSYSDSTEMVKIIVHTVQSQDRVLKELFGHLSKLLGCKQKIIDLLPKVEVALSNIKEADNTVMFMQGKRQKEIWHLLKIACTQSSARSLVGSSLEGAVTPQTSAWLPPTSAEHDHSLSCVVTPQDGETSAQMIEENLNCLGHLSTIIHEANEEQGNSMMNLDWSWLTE
Conditions: at 0.1 µM.

The target in assay [7] is T2, Inhibitor of nuclear factor kappa-B kinase subunit alpha (Homo sapiens). Conditions: at 1 µM.
In assay [8] the target is T3, Inhibitor of nuclear factor kappa-B kinase subunit beta (Homo sapiens) (UniProt O14920).
T3 sequence (whole entry): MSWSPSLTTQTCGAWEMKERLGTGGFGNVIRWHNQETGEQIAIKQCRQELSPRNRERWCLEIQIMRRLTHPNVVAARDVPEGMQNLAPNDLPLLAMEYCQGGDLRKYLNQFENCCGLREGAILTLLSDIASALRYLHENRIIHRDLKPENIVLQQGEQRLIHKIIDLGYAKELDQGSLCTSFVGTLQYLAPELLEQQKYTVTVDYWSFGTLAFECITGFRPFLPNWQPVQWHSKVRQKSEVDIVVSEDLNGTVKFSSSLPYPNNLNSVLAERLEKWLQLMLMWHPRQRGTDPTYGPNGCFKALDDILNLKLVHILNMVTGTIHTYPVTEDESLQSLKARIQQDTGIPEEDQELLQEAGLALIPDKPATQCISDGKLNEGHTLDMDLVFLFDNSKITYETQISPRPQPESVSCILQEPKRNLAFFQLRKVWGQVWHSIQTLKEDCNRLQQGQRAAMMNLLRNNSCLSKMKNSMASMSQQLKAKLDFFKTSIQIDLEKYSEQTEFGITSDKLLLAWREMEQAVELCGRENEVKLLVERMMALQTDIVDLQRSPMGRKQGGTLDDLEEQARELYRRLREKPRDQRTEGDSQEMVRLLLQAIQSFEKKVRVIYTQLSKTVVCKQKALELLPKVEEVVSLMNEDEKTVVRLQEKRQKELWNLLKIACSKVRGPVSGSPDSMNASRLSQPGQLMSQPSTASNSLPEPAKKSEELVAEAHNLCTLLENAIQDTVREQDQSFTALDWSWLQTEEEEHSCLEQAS
Conditions: at 0.1 µM.

Assay [9] addresses T3, Inhibitor of nuclear factor kappa-B kinase subunit beta (Homo sapiens). Conditions: at 1 µM.
The target of assay [10] is T4, Inhibitor of nuclear factor kappa-B kinase subunit epsilon (Homo sapiens) (UniProt Q14164).
T4 sequence (whole entry): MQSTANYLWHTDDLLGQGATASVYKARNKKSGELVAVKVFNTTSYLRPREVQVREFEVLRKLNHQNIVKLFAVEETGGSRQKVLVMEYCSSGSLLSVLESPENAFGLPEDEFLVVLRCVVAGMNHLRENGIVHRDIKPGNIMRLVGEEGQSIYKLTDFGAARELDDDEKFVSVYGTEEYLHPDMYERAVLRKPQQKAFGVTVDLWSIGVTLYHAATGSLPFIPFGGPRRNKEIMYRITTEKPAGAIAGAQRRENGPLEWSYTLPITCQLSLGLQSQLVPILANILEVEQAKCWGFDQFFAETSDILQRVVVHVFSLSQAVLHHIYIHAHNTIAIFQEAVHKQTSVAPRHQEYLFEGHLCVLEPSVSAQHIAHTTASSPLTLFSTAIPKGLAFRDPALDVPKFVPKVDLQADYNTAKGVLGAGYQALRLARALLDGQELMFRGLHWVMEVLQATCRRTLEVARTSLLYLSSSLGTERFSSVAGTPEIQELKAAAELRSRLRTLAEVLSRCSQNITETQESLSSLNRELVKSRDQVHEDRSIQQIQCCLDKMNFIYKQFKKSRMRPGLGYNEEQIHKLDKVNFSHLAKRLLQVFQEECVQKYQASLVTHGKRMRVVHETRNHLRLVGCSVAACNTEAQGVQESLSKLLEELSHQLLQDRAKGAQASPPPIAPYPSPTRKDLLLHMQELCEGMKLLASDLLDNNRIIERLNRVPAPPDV
Conditions: at 0.1 µM.

Assay [11] deals with T4, Inhibitor of nuclear factor kappa-B kinase subunit epsilon (Homo sapiens). Conditions: at 1 µM.
Assay [12] concerns the target T5, Serine/threonine-protein kinase Nek1 (Homo sapiens) (UniProt Q96PY6).
T5 sequence (whole entry): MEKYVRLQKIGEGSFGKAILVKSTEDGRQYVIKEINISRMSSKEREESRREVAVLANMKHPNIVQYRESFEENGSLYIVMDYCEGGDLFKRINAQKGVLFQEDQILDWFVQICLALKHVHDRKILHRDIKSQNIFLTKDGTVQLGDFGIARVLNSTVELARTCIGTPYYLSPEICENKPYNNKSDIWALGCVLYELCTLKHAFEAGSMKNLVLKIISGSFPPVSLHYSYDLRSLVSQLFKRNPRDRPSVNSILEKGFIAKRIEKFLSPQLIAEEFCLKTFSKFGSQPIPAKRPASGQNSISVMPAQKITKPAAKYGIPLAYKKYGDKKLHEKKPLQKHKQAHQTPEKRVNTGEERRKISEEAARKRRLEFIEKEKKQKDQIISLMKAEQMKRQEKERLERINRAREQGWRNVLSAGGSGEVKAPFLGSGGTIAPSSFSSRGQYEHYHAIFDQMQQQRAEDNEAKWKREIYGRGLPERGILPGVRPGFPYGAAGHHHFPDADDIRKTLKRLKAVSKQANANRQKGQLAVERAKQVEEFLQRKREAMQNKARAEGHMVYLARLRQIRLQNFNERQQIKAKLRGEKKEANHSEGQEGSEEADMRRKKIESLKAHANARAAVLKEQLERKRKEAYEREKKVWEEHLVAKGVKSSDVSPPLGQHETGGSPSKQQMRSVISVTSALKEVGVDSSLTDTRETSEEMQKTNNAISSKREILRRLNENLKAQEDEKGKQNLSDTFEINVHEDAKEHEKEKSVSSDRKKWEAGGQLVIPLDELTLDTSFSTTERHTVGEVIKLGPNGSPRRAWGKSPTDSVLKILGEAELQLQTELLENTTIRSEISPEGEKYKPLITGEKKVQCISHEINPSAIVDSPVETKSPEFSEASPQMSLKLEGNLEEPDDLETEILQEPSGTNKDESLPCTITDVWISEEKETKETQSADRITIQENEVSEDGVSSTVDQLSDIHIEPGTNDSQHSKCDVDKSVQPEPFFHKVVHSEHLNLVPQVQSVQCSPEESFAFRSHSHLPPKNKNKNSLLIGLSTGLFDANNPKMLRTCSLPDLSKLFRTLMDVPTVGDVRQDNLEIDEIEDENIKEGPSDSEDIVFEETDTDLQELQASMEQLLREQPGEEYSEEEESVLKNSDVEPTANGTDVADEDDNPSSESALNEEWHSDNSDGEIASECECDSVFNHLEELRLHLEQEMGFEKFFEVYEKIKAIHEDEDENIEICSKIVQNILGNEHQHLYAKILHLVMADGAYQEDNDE
Conditions: at 0.1 µM.

Assay [13] deals with T5, Serine/threonine-protein kinase Nek1 (Homo sapiens). Conditions: at 1 µM.
Assay [14] addresses T6, Serine/threonine-protein kinase Nek2 (Homo sapiens) (UniProt P51955).
T6 sequence (whole entry): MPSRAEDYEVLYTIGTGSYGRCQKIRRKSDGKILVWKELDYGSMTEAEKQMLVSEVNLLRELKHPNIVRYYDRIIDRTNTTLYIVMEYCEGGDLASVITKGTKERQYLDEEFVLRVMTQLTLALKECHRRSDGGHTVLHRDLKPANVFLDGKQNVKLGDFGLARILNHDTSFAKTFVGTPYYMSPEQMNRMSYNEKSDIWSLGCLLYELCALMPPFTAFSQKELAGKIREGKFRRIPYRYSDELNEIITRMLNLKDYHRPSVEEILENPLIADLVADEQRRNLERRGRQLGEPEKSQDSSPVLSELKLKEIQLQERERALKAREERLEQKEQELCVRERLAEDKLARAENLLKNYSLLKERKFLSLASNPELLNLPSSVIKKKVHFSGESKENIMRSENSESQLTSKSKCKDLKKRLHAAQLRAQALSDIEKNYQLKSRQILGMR
Conditions: at 0.1 µM.

Assay [15] concerns the target T6, Serine/threonine-protein kinase Nek2 (Homo sapiens). Conditions: at 1 µM.
The target in assay [16] is Serine/threonine-protein kinase Nek6 (Homo sapiens) (UniProt Q9HC98). Conditions: at 0.1 µM.
For assay [17] the target is unchanged. Conditions: at 1 µM.
Assay [18] deals with Serine/threonine-protein kinase Nek7 (Homo sapiens) (UniProt Q8TDX7). Conditions: at 0.1 µM.
Assay [19] has the same target. Conditions: at 1 µM.
Assay [20] concerns the target T7, Serine/threonine-protein kinase Nek9 (Homo sapiens) (UniProt Q8TD19).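 Further: reported value is the mean percent inhibition of NEK9.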
T7 sequence (whole entry): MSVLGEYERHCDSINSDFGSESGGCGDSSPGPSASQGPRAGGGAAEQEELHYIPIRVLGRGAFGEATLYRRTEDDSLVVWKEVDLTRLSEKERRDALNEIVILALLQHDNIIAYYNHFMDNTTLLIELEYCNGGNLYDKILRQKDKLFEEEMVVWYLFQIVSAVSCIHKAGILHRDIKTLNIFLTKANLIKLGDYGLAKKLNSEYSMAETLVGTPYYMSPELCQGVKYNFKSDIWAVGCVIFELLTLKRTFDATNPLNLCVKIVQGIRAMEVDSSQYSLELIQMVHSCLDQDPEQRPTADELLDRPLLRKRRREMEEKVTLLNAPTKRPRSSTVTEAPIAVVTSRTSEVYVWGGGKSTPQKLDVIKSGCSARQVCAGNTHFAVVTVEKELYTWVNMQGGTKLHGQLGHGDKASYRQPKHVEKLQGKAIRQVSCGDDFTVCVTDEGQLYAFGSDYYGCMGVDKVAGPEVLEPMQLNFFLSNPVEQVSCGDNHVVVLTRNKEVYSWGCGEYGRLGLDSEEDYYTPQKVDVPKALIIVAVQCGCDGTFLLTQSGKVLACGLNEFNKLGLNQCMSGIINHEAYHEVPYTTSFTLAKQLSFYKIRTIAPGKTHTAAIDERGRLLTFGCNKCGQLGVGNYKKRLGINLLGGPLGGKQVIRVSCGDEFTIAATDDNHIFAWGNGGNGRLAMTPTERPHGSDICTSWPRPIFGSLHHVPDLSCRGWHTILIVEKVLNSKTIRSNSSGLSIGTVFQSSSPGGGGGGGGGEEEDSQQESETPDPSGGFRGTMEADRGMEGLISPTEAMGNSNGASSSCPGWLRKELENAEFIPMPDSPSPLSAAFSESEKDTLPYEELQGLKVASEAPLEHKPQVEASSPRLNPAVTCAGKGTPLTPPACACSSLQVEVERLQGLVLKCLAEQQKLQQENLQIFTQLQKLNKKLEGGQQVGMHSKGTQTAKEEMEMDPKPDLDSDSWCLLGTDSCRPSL
Conditions: at 0.1 µM.

For orientation: inhibition means the relative decrease from the control value, in per cent.

Structures are written as SMILES.

Serine/threonine-protein kinase Nek7 (Homo sapiens), sequence (Q8TDX7 whole entry, looked up): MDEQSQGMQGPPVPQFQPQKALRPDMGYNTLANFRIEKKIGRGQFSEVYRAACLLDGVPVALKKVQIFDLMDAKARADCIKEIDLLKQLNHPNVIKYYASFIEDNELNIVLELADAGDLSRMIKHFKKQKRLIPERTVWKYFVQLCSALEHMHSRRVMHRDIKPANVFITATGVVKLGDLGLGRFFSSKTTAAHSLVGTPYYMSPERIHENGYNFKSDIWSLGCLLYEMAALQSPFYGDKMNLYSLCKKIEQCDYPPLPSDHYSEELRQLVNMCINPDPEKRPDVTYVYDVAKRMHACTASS
Casein kinase II subunit alpha (Homo sapiens), sequence (P68400 whole entry, looked up): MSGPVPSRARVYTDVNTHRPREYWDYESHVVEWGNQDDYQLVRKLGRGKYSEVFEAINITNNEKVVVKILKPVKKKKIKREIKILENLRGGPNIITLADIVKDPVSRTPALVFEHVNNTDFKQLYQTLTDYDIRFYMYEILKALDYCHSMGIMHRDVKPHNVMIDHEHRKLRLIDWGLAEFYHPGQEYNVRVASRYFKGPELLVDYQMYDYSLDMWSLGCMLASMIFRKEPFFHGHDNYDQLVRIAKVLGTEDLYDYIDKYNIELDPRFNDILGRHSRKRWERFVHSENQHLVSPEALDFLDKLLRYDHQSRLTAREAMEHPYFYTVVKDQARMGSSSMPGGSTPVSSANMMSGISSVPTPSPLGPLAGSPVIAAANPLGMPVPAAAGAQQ
Serine/threonine-protein kinase Nek6 (Homo sapiens), sequence (Q9HC98 whole entry): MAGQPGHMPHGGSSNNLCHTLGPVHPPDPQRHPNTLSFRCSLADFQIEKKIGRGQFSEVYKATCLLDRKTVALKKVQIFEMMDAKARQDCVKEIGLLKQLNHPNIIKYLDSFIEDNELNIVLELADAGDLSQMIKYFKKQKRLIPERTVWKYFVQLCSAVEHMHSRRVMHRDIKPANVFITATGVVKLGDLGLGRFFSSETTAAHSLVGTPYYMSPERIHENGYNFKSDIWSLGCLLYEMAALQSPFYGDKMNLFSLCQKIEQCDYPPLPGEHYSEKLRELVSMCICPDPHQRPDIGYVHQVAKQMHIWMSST
Sphingosine kinase 1 (Homo sapiens), sequence (Q9NYA1 whole entry): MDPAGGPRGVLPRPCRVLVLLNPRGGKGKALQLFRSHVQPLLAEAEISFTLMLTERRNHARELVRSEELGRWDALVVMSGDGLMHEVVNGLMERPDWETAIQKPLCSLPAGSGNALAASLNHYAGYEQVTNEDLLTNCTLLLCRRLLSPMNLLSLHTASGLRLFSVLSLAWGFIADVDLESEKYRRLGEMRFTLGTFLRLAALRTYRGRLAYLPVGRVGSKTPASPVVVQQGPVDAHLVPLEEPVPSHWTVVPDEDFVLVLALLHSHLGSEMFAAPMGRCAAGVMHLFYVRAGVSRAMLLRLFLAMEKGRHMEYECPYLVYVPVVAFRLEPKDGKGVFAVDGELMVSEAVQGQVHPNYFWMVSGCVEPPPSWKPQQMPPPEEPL

`CCn1c(-c2nonc2N)nc2c(C#CC(C)(C)O)nc(O[C@@H](CN)c3ccccc3)cc21`: the inhibition in [1] was -0.99%; in assay [2], -0.06%; in [3], -0.62%; in assay [4], -0.87%; in [5], 3.9%; in assay [6] it was -6.57%. Further, the inhibition was -2.27% in assay [7]; -1.36% in assay [8]; -3.23% in assay [9]; 88.3% in assay [10]; 98.9% in assay [11]; 1.61% in [12]. Also, the inhibition was 17.2% in [13]; 5.29% in assay [14]; 33.5% in assay [15]; 0.93% in assay [16]; -0.92% in assay [17]; 1.12% in assay [18]. The results for the inhibition in assay [19] and in assay [20] were 0.58% and 3.66%, respectively.

These data come from ChEMBL document CHEMBL1961873, “Compounds: GSK PKIS; Assays: Nanosyn kinase panel” (2012).
